Compounds with a hit are over-represented: about 19% of the library has one in this group of screens.
Pf growth 48h = P. falciparum growth inhibition at 48 hours (one generation) | AID 504832 | Potency, µM (series often up to 28.7 µM), for the others: at the highest dose activity change, negative = inhibition, actives largely listed as inhibitors | hit rate 5.9% among 310,000 | P. falciparum luciferase growth in erythrocytes, 48 h; note: potency is the fitted concentration of half-maximal effect; % is set by controls: 0 for no effect and ±100 for the full control effect
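Firefly luciferase activity from engineered P. falciparum reports growth; inhibitors lower the luminescent signal. Cultures contained 2% hematocrit erythrocytes at 0.1% final parasitemia.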
CHX counter = counter-screen hit for Shiga toxin inhibitors, cycloheximide; cell reporter, cycloheximide protein synthesis inhibition counterscreen; max response, %; hit rate 12% among 300,000; in the data active = max response mostly above about 13%, no sharp cut-off; inactive = mostly below about 14%; note: read at 38.3 µM for the half of the compounds with a filed dose; 0% is about no effect
Lassa entry inh = Lassa virus entry inhibition | Lassa virus pseudotype entry inhibition, cell reporter | Potency, µM (highest dose often 37.9 µM), for the others: at the top dose activity change, negative = inhibition, actives largely listed as inhibitors | hit rate 1.2% among 300,000 | AID 540256; calls by dose curve; tested in HEK293 cells; note: potency is the fitted concentration of half-maximal effect; % is set by controls: 0 for no effect and ±100 for the full control effect; nearly all actives have a fitted effect of over 50% in size
MARV entry inh = inhibitors of Marburg virus binding or cell entry | Marburg virus pseudotyped entry inhibition, cell reporter | AID 540276 | Potency, µM (top dose mostly 37.8 µM), for inactives: top-dose activity change, negative = inhibition, actives largely listed as inhibitors | hit rate 1.8% among 300,000; calls by dose curve; tested in HEK293 cells; note: potency is the fitted concentration of half-maximal effect; % is set by controls: 0 for no effect and ±100 for the full control effect
Shiga inhibitor = Shiga toxin inhibition | AID 2315 | hit rate 9.2% among 290,000 | inhibition, % at 38.7 µM | Vero cells, Shiga toxin protein synthesis inhibition reporter; in the data active = inhibition mostly above about 28%, no sharp cut-off; inactive = mostly below about 43%; note: 0% is about no effect
Pf growth 96h = P. falciparum growth inhibition at 96 hour, primary screen for plastid delayed-death inhibitors; P. falciparum luciferase reporter growth, 96 h; Potency, µM (titrated, usually from 28.7 µM), without a hit: at the highest dose activity change, negative = inhibition, actives largely listed as inhibitors; hit rate 6.9% among 320,000; AID 504834; note: potency is the fitted concentration of half-maximal effect; % is set by controls: 0 for no effect and ±100 for the full control effect
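Erythrocytes infected with luciferase-expressing P. falciparum were dispensed at 2% hematocrit and 0.05% parasitemia (final), then incubated with compounds 96 hours at 37 C in 5% CO2. Luminescence after detection reagent addition reported growth.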
Starred values were filed as active, the others as inactive; ? = inconclusive; nt = not tested or not shown; [ ] = remark or other dose. Unless noted, calls come from the whole dose curve; as a rule, active = well fitted inhibition curve with a large enough effect; inconclusive = small, poorly fitted or top-dose-only effect, or another doubt; inactive = no such curve, though single readings can be large or run the other way.

SMILES | Pf growth 48h | CHX counter | Lassa entry inh | MARV entry inh | Shiga inhibitor | Pf growth 96h
COc1ccc(OCC(O)CNC(=O)c2ccc(OC)cc2)cc1 (centres undefined) | -37.5%[5.75 µM] | -4.3 | ? | ? | 3.8 | 154.6%
CCCCCOc1ccc2oc(=O)c3c(c2c1)CCCN3C(=O)CN1CCCC(C(=O)OCC)C1 (centres undefined) | nt | 9.3 | 9.2µM* | ? | -10.5 | ?
COc1ccc(CN(CCC#N)CCC2(c3ccccc3)CC(C)N(C)CC2C)cc1OC (centres undefined) | ? | -1.7 | -15.3% | 12.6µM* | 3.2 | ?
C=C1SC(=Nc2ccccc2Cl)N(C(=O)c2sc3ccccc3c2Cl)C12CCCCC2 | 5.86µM* | 25.2* | nt | nt | 42.9 | ?
COc1ccccc1N1CCN(C(=O)C(C)N(c2ccc(C)cc2)S(C)(=O)=O)CC1 (centres undefined) | ? | 5.1 | 3.4% | -15.7%[46.1 µM] | 9.8 | nt
O=C(CSc1nnnn1-c1ccc2c(c1)OCCO2)N1CCc2ccccc21 | 4.7% | -6.8 | 12.8% | -21.6% | -10.5 | nt
O=C(CN1CCSCC1)N/N=C/c1cccc(Cl)c1 | 20.6% | 14.6* | 9.0% | 2.7% | 11.1 | 30.1%
COC(=O)c1c(NC(=O)/C=C/C(=O)O)sc(Cc2ccccc2)c1C | 15.0% | 1.1 | -5.9% | 11.2µM* | -11.4 | ?
O=P(O)(O)CCP(=O)(c1ccccc1)c1ccccc1 | -12.0% | -5.2 | -15.6% | 7.0% | -7.9 | 1.65µM*
COc1ccc(N=Nc2cc(C)ccc2O)cc1 | 228.6% | 48.2* | nt | nt | 82.3* | 364.5%
Cc1cccc2cc(-c3nc4ccc(C(=O)O)cc4[nH]3)c(=O)oc12 | 105.1% | 24.6* | ? | ? | 37.1* | 11.3%
COCCCn1c(SCC(=O)N2CCc3ccccc32)nnc1-c1ccco1 | -6.2% | 1.0 | -0.2% | -14.9% | 7.1 | 11.7µM*
CCn1c(=O)c2cc(C(=O)NCC(OC)OC)sc2c2ccccc21 | 9.8%[0.00184 µM] | -1.8 | -6.3%[46.1 µM] | 6.6%[46.1 µM] | 2.1 | 1.47µM*
Cc1ccc(S(=O)(=O)CCc2nnc(NC(=O)c3ccco3)s2)cc1 | 2.6% | 1.7 | 12.2%[46.1 µM] | 7.7%[46.1 µM] | 16.3 | 25.2%
Cc1ccc(OCCC(=O)OCC(=O)Nc2cc(C)nn2-c2ccccc2)cc1 | 57.8% | -1.0 | 5.0%[46.1 µM] | 24.4%[46.1 µM] | -5.9 | 1.2%
COc1ccc(C(=O)N/C(=C/c2cccs2)c2nc3ccccc3[nH]2)cc1OC | -19.2% | 10.8 | -2.2% | -37.8% | -2.5 | 4.65µM*
CS(=O)(=O)N(Cc1ccc(C(=O)NCCSc2ccccn2)cc1)c1ccccc1 | -21.0% | 7.9 | ? | ? | 15.9 | ?
COc1cc(NS(=O)(=O)c2ccc(NC(=S)NC(=O)c3sc4ccccc4c3Cl)cc2)ncn1 | 6.6% | -1.3 | 3.5% | 11.1% | -13.3 | -29.5%
COc1ccc2[nH]c(C(=O)N3CCN(Cc4ccccc4)CC3)cc2c1OC | 10.4% | 2.0 | ? | -21.5%[46.1 µM] | 1.5 | 24.9%
COC(=O)c1ccccc1OCC(=O)NC1CCCCC1 | 19.2% | 27.5* | 46.5%[14.3 µM] | ? | 131.8* | nt
Cc1ccc(CSCCNC(=O)c2ccc(Cl)c(S(=O)(=O)N3CCOCC3)c2)cc1 | nt | -1.9 | ? | -27.1% | -6.7 | 5.22µM*
Cc1nc(Cl)c2c(n1)NC1=C(O2)C(=O)CCC1 | 18.7% | 20.6* | ? | -1.9%[46.1 µM] | 18.8 | 2.2%
O=C1C2C(C(=O)N1CCN1CCN(Cc3ccc([N+](=O)[O-])cc3)CC1)[C@H]1C=C[C@@H]2C1 (some centres undefined) | -4.2% | 1.1 | -3.7% | -25.7% | -9.2 | 20.8%
O=C(Cc1ccc(Cl)cc1)N1CCN(c2ccc(F)cc2)CC1 | -18.4% | 4.0 | -12.3%[46.1 µM] | ? | -5.3 | 7.1%
COc1ccc(F)cc1C(=O)C1CCCN(Cc2ccc(O)cc2)C1 (centres undefined) | ? | -0.7 | 3.1% | 14.4% | -7.5 | ?
SMILES | Pf growth 48h | CHX counter | Lassa entry inh | MARV entry inh | Shiga inhibitor | Pf growth 96h
CN(C)CCCN(C(=O)c1ccc2c(c1)CCCC2)c1nc2cc3c(cc2s1)OCO3 | 11.7µM* | -3.4 | ? | 11.2µM* | -11.0 | 2.33µM*
O=C(O)CSCC(=O)N1CCCN(c2nc3ccc(Cl)cc3s2)CC1 | -17.3% | -2.6 | 5.8% | 3.5% | 20.6 | -4.7%
Cc1cccc2sc(NC(=O)CNS(=O)(=O)c3ccc(Br)s3)nc12 | 9.3% | -1.5 | -8.8% | 7.0% | -11.6 | 2.8%
Cc1cc(NC(=O)CN2CCN(C)CC2)no1 | 11.3% | -5.7 | -19.1% | -4.0% | -9.7 | ?
O=C(CSc1nnc(-c2ccccc2)n1-c1ccc(Cl)cc1)N/N=C/c1ccco1 | -13.1% | 1.1 | ? | ? | 2.8 | -26.1%
CN1CCN(C(=O)c2cc3cc(F)ccc3[nH]2)CC1 | 14.7µM* | 15.8 | nt | nt | -7.1 | 0.0%
Cc1ccc(C2/C(=C(/O)c3cnn(-c4ccccc4)c3C)C(=O)C(=O)N2CCCN2CCOCC2)o1 (centres undefined) | 111.0% | 33.8* | nt | nt | 54.4* | 243.8%
CCCCCCn1c(=O)c(C(=O)Nc2ccncc2)c(O)c2ccccc21 | 2.94µM* | 8.9 | nt | nt | 24.1 | ?
Cc1cc(OCC(=O)Nc2ccc(S(=O)(=O)N3CCN(C)CC3)cc2)ccc1Cl | 4.15µM* | -1.1 | -9.8% | ? | -2.8 | 11.7µM*
COC(=O)CCC(=O)NN1C(=O)c2ccccc2C1=O | -1.2% | -3.3 | nt | nt | -1.9 | 111.0%
Cc1cccc(-n2ncc3c(NCc4ccco4)ncnc32)c1 | 313.5% | 34.5* | ? | ? | 64.4* | 334.9%
Cc1c(NC(=O)C2(c3ccccc3)CCOCC2)c(=O)n(-c2ccccc2)n1C | -5.7% | -3.0 | ? | 18.6% | 2.3 | 10.8%
COc1ccc(OC)c(-c2csc(NC(=O)Cc3ccccc3OC)n2)c1 | ? | 17.8 | 7.94µM* | ? | 23.5 | -28.4%
CCOC(=O)c1c(/N=C/c2ccc(C)cc2O)sc2c1CCC2 | 6.2% | 0.1 | -12.6% | 15.9% | 3.0 | 36.9%
CP(C)(=O)CCP(=O)(c1ccccc1)c1ccccc1 | 16.5% | -1.9 | -5.9% | -1.6% | 2.4 | 7.9%
O=[N+]([O-])c1ccc(COc2ccc(Br)cc2CN2CCOCC2)cc1 | -15.6% | 0.6 | nt | nt | -6.6 | ?
Cn1c2ccccc2c(=O)c2ccc(C#CC3(O)CCCCC3)cc21 | -37.2% | 34.9* | nt | nt | 41.2* | -61.3%
CCOC(=O)c1c(-c2ccc(OC)cc2)oc2ccc(OC(=O)N(C)C)cc12 | ? | 3.3 | ? | 18.3µM* | -1.3 | ?
Cc1ccc(CNc2ccc3c(c2)ncn3C(C)(C)C)cc1 | -21.4% | 40.4* | nt | nt | 132.7* | 9.4%
Cc1ccc(-c2nc3cccnc3s2)cc1NC(=O)c1ccco1 | nt | nt | 17.5% | ? | nt | nt
Cc1cc(C(=O)CSc2nnc(-c3ccccc3)o2)c(C)n1CC1COc2ccccc2O1 (centres undefined) | ? | 9.4 | 1.4% | -23.4% | 38.8* | 3.29µM*
C[N+](C)(C)CC=O | 1.4% | nt | -6.6% | ? | nt | 14.9%
O=C(COC(=O)c1ccccc1)NC1CCCC1 | 97.3% | 84.0* | 25.9%[46.1 µM] | ? | 109.3* | 88.2%
COc1ccc(C(=O)NCc2ccc3c(c2)OCO3)cc1 | 16.2% | 5.1 | 25.8% | ? | 13.2 | 32.7%[5.75 µM]

Source: PubChem BioAssay
